The text below walks through data of PubChem BioAssay (EPA / NIEHS).

The structures appear in SMILES notation. Active and inactive are the calls of the source. Rule for the calls: active = hit-call score of the fitted dose curve at least 0.9, where 1 is the maximum; inactive = score below 0.9.

Read-out in the assay: Apolipoprotein A-V (APOA5) gene, APOA5 (gene 116519)
Nature of the assay: LTEA_HepaRG_APOA5: Life Technologies and Expression Analysis (LTEA) Assay for Apolipoprotein A-V (APOA5) gene using HepaRG (AID 2283474). Particulars: mRNA level, 48 h; actives raise or lower the signal. As to the method: LTEA_HepaRG is a cell based, multiplexed-readout assay that uses HepaRG, a human liver cell line, with measurements taken at 48 hours after chemical dosing on a 96-well plate.LTEA_HepaRG_APOA5 is one of 102 assay component(s) measured in the LTEA HepaRG cell culture assay. It is a marker of Steatosis.Data from the assay component LTEA_HepaRG_APOA5 was analyzed into 1 endpoint. This assay endpoint, LTEA_HepaRG_APOA5, was analyzed with bidirectional fitting relative to DMSO as the negative control and baseline of activity. Using a type of inducible reporter, measures of mRNA induction for gain or loss-of-signal activity can be used to understand regulation of transcription factor activity. To generalize the intended target to other relatable targets, this assay endpoint is annotated to the apolipoprotein intended target family, where the subfamily is Steatosis.
A total of 1060 chemcials from the ToxCast library were tested in eight-point concentration-response experiments. Cell culture and cytotoxicity assays were conducted at Thermo Fisher Scientific's Custom Services facility (Madison, WI). A single lot of human HepaRG cells (Thermo Fisher Scientific, Frederick, MD) was used for the cell culture experiments. 96-well format collagen type I coated plates of human HepaRG cells were prepared using established methods. Briefly, cryopreserved HepaRG cells were thawed, plated at a density of approximately 100,000 cells/well in HepaRG Thaw, Plate, and General Purpose media (HPRG770, Thermo Fisher Scientific), and incubated for 48 hours. 0.5% DMSO was selected as vehicle control to balance the requisite need of DMSO in HepaRG cultures to maintain differentiation (for example, baseline metabolism, proportions of hepatocytes vs. cholangiocytes), while enabling further hepatic receptor pathway activation (for example, PXR and CAR) in response to chemical exposure. 48 hours after plating, the culture medium was replaced with HepaRG Serum-Free Incudtion Media. Cells were exposed to each test chemical in duplicate and maintained in CO2 incubators for another 48 hours. Chemical plates were thawed to room temperature and 200x concentrations of treatment groups were prepared. 8-point conentration-reponse curves were made with the highest exposure at 100 uM, followed by half-log dilutions, all in 0.5% DMSO. Each test plate contained variouse controls, induction positive controls (1mM phenobarbital), cytotoxicity positive controls ([…] aflatoxin B1), vehicle controls (0.5% DMSO), and total lysis controls (0.5% DMSO). Cell morphology images were taken using an Essen IncuCyte FLR automated microscope, with six 96-well plates imaged in about 24 minutes. Images were captured and exported and JPEG files. Spent culture media was transfered to black-well plates for the LDH assay, and remaining media was sorted at -80 C for later use. Cells were treated with RLT buffer and frozen until shipped for gene expression analysis. Total RNA was isolated from the cell suspension in 75 uL of Buffer RLT (Qiagen, Germantown, MD 20874) by Quintiles/Expression Analysis (Durham, NC) using a custom isolation procedure. Total RNA from each plate well was transferred to a preamplification plate. Fluidigm's 96.96 Dynamic ArrayTM (Fluidigm, Amsterdam, the Netherlands) technology was used for gene expression analyses by quantitative reverse transcription polymerase chain reaction (qRT-PCR, performed by Quintiles/Expression Analysis, Durham, NC)89. Standard TaqManTM Assays (Applied Biosystems/ThermoFisher Scientific, Foster City, CA) were used to assess the expression of 93 genes selected based on their selectivity and sensitivity to important hepatic receptors known to be modulated by environmental chemicals; importance in human hepatocyte functionality; and hepatotoxicity. […]
For the compound `CCCCCCCCCC(=O)O`, the compound was classed as inactive. The AC50 is the concentration giving half of the maximal activity seen. `CCN(CC)C(=O)c1cc(S(=O)(=O)Cc2ccccc2)c(N2CCC(c3ccccc3)CC2)cc1N(CC)CCN(C)C`: the AC50 is 29.2 µM (active). Turning to `O=C1O[C@H]([C@@H](O)CO)C(O)=C1O`, the result was inactive. Regarding `CO[C@H]1/C=C/O[C@@]2(C)Oc3c(C)c(O)c4c(O)c(c(/C=N/N5CCN(C)CC5)c(O)c4c3C2=O)NC(=O)/C(C)=C\C=C\[C@H](C)[C@H](O)[C@@H](C)[C@@H](O)[C@@H](C)[C@H](OC(C)=O)[C@@H]1C`, the result was inactive. Take `CCCCCCCCCCCCO`: the result was inactive. The same measure, in the same setting: the value for `C[C@]12CC[C@@H]3c4ccc(O)cc4CC[C@H]3[C@@H]1CCC2=O` was “inactive”. The same measure, in the same setting: the result for `CCCCCCCCCCCO` reads “inactive”. Turning to `CC(C)(C)c1csc(-c2cc3cc(OCc4ccccc4CC(=O)O)ccc3o2)n1`, the half-maximal activity concentration (AC50) was 20 µM (active). As for `CCCOC(=O)c1cc(O)c(O)c(O)c1`, the compound was called inactive. Still for that read-out and setting: the result for `CC(C)(C)c1cc(/C=C2\SC(N)=NC2=O)cc(C(C)(C)C)c1O` reads “inactive”.

Turning to `OCCO`, the result was inactive. Turning to `Cc1cc2c(cc1C(F)(F)F)N(C(=O)Nc1ccc(Oc3cccnc3C)nc1)CC2`, the AC50 is 78 µM (active). Take `O=c1c(-c2ccc(O)cc2)coc2cc(O)cc(O)c12`: the call was inactive. Regarding `Cc1oc2c(NC(=O)c3c(Cl)cccc3Cl)cccc2c1C(C)(C)O`, the AC50 is 50.7 µM (active).

Regarding `NC(=O)c1nc(-c2cccc(-c3cc(F)ccc3OCC(F)(F)C(F)(F)F)c2)n[nH]1`, the result was inactive. Turning to `Cc1cc(F)ccc1-c1cc(N2CC[C@@H](O)[C@H]2CO)ncc1N(C)C(=O)C(C)(C)c1cc(C(F)(F)F)cc(C(F)(F)F)c1`, the AC50 was 12.9 µM (active). Still for that read-out and setting: the result for `CCN(Cc1cccnc1)C(=O)c1cccc(Cl)c1[C@]1(C)C(=O)N(Cc2ccc(OC)cc2OC)c2ccc(Cl)cc21` reads 11.4 µM (active). Turning to `O=c1ccc2ccccc2o1`, the compound was classed as inactive. On to `CC(O)CC(C)(C)O` (stereo not given), for which the compound was classed as inactive. Same read-out and setting: the result for `CCCCCCCCOc1ccc(C(=O)c2ccccc2)c(O)c1` reads “inactive”. Take `O=C(Nc1ccc(Cl)cc1)Nc1ccc(Cl)c(Cl)c1`: the AC50 was 21.4 µM (active).

On to `CC(C)(O)c1ccc(CNC(=O)c2cccnc2Oc2ccc3nonc3c2)cc1`, for which the call was inactive. Take `Cc1c2ccccc2c(C)c2c1ccc1ccccc12`: the AC50 is 50 µM (active). Regarding `COc1ccc2cc(S(=O)(=O)N[C@H](CC(=O)N[C@H](Cc3ccc(CN4[C@H](C)CCC[C@@H]4C)cc3)C(=O)N(C)C(C)C)c3ccc4c(c3)OCO4)ccc2c1`, the result was inactive.

`O=C1CCC(C2CCCCC2)CC1`: the compound was classed as inactive. For the compound `O=C=NCCCCCCN=C=O`, the compound was classed as inactive. As to `O=C(O)Cc1cc(I)c(Oc2ccc(O)c(I)c2)c(I)c1`, the AC50 was 84.9 µM (active). Still for that read-out and setting: the value for `CCCCCCCCCCCC[N+](C)(C)C` was 79.4 µM (active). On to `O=CCCCC=O`, for which the result was inactive. Turning to `CC(=O)N1CCN(c2ccc(OC[C@H]3CO[C@](Cn4ccnc4)(c4ccc(Cl)cc4Cl)O3)cc2)CC1`, the concentration at half-maximal activity (AC50) was 17.8 µM (active).

With `c1ccc2ccccc2c1`, the compound was classed as inactive.

As to `Cc1cccc2ccccc12`, the call was inactive. For `CC/C(=C(/CC)c1ccc(O)cc1)c1ccc(O)cc1`, the AC50 was 50 µM (active). Same read-out and setting: the result for `OC12N=C(c3ccccc3)SC1Cc1cc(Cl)ccc12` (stereo not given) reads 25.2 µM (active). In the case of `CCCC(=O)OCCC(C)C`, the result was inactive.

In the case of `CCN(Cc1cccc(S(=O)(=O)O)c1)c1ccc(C(=C2C=CC(=[N+](CC)Cc3cccc(S(=O)(=O)O)c3)C=C2)c2ccccc2S(=O)(=O)[O-])cc1`, the outcome was inactive. `CN(C)C(=O)C1(N2CCCCC2)CCN(CC[C@@]2(c3ccc(Cl)c(Cl)c3)CN(C(=O)c3ccccc3)CCO2)CC1`: the result was inactive.

For `CN(C)c1ccc(C(=C2C=CC(=[N+](C)C)C=C2)c2ccc(N(C)C)cc2)cc1`, the AC50 is 5.32 µM (active).

For the compound `O=C1c2ccccc2C(=O)N1CCc1noc(-c2ccc(CN3CCCCCC3)s2)n1`, the compound was called inactive. Turning to `O=C(O)Cn1c(=O)n(Cc2ccc(Br)cc2F)c(=O)c2ccc(Cl)cc21`, the compound was called inactive.
